Results: the supplement of paper PMC10849652
About 7,900 targets were measured; listed, in parts, are those with a hit and a random draw of the rest. About 0.6% of all pairs of compound and target were hits. A number with no mark means an inactive call.

How the values were obtained:
Test in all cases: log2 fold change, soluble protein after heating vs DMSO (PISA); higher = thermal stabilisation; K562 cells, 10 uM, 30 min; active = over 0.2 and 3.5 SD of the protein, either way, in both replicates (recomputed)
saracatinib = compound: CN1CCN(CCOc2cc(OC3CCOCC3)c3c(Nc4c(Cl)ccc5c4OCO5)ncnc3c2)CC1 [saracatinib]
In short: (§1)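 Thermal stability values are relative to control samples and come from duplicates. They are expressed as log2 fold changes. For measurement, K562 cells (2×10^6 cells/mL) received 10 μM compound for 30 min, and aliquots were heated for 3 min over 48°C-58°C, pooled, and extracted at 4°C in PBS with 0.5% NP-40. Soluble protein, the supernatant after 21,000xg for 90 min, was quantified by TMTpro 16plex LC-MS/MS with equalised channel sums.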

sotrastaurin = compound: CN1CCN(c2nc(C3=C(c4c[nH]c5ccccc45)C(=O)NC3=O)c3ccccc3n2)CC1 [sotrastaurin]
In short: as §1

alvocidib = compound: CN1CC[C@H](c2c(O)cc(O)c3c(=O)cc(-c4ccccc4Cl)oc23)[C@H](O)C1 [alvocidib]
In short: as §1

Tubastatin A = compound: CN1CCc2c(c3ccccc3n2Cc2ccc(C(=O)NO)cc2)C1 [Tubastatin A]
In short: as §1

[1] = compound: CNC(=O)C1=CC=CC=C1NC2=NC(=NC=C2Cl)NC3=C(C=C(C=C3)N4CCOCC4)OC
In short: as §1

defactinib = compound: CNC(=O)c1ccc(Nc2ncc(C(F)(F)F)c(NCc3nccnc3N(C)S(C)(=O)=O)n2)cc1 [defactinib]
In short: as §1

rucaparib = compound: CNCc1ccc(-c2[nH]c3cc(F)cc4c3c2CCNC4=O)cc1 [rucaparib]
In short: as §1

[2] = compound: CNc1nc(-c2ccc3c(N)n[nH]c3c2)cc(N2C[C@@H](C(=O)NC3CCCCC3)CC[C@H]2C)n1
In short: as §1

encorafenib = compound: COC(=O)N[C@@H](C)CNc1nccc(-c2cn(C(C)C)nc2-c2cc(Cl)cc(NS(C)(=O)=O)c2F)n1 [encorafenib]
In short: as §1

[3] = compound: COC(=O)[C@H](CCSC)NC(=O)C1=C(C=C(C=C1)NC[C@H](CS)N)C2=CC=CC=C2
In short: as §1

Sequence of UniProt Q16763 (Q16763 whole entry, looked up): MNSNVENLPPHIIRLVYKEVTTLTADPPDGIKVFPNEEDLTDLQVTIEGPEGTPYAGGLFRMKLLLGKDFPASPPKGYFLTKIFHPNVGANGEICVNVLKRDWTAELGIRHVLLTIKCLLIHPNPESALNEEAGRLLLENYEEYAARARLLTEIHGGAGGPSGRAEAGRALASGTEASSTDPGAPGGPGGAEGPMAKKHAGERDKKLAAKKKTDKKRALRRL
Sequence of UniProt Q92890 (Q92890 whole entry, looked up): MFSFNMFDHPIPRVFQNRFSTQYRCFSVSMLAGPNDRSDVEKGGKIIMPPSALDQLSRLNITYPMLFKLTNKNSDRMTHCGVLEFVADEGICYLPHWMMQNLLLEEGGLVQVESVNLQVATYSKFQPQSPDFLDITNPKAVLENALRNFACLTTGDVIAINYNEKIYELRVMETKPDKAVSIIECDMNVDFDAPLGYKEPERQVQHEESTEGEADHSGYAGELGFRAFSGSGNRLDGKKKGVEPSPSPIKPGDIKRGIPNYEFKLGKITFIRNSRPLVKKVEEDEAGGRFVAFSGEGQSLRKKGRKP
Sequence of UniProt Q9NUM4 (Q9NUM4 whole entry, looked up): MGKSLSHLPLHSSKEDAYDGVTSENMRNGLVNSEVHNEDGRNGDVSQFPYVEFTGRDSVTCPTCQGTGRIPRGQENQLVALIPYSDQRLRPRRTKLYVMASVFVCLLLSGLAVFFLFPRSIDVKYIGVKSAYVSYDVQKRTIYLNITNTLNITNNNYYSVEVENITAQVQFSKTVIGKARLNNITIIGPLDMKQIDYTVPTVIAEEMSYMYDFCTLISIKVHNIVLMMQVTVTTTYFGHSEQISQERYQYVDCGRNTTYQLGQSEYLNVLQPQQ
Sequence of UniProt Q8IY95 (Q8IY95 whole entry, looked up): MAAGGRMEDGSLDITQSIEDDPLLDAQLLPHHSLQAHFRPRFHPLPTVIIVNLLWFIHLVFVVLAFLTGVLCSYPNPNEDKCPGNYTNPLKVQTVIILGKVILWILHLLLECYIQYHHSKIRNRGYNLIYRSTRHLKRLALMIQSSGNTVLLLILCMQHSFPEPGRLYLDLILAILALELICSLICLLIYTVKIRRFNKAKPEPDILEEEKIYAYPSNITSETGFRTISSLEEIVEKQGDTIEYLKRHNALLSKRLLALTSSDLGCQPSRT
Sequence of UniProt P07951 (P07951 whole entry, looked up): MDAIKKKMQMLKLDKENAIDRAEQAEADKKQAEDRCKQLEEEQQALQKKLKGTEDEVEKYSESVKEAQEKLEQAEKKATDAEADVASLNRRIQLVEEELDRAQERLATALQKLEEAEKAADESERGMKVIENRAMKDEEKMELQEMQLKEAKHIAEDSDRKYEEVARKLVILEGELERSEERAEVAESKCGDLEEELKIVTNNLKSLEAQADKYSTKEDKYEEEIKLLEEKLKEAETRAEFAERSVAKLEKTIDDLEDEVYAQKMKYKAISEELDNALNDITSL
Sequence of UniProt Q9BVJ6 (Q9BVJ6 whole entry, looked up): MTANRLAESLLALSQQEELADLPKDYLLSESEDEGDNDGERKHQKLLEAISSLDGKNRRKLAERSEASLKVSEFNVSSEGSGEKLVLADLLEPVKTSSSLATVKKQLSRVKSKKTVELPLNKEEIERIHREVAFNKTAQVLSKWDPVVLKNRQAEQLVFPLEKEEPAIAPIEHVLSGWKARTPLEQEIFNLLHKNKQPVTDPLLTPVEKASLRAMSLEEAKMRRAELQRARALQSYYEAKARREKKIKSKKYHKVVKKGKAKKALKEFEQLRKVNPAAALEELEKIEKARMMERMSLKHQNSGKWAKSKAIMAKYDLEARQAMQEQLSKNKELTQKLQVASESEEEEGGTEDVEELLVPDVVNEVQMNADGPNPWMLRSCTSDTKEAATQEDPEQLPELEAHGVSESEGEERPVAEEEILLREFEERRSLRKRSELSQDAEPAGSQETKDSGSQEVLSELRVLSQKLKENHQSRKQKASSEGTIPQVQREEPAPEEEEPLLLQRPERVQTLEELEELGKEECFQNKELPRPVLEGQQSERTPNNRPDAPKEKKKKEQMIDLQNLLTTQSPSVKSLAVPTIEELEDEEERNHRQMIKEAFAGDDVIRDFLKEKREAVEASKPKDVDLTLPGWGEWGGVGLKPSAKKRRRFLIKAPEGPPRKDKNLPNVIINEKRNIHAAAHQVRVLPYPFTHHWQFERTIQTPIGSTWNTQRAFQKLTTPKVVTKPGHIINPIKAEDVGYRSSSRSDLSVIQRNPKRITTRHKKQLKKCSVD
Sequence of UniProt Q9UEU0 (Q9UEU0 whole entry, looked up): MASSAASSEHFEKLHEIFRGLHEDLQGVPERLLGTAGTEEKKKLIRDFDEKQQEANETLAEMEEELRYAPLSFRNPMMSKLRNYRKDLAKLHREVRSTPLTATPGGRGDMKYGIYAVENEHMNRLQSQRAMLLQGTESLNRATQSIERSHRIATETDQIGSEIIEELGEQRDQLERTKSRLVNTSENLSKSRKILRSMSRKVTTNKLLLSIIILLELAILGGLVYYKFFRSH
Sequence of UniProt Q9UL33 (Q9UL33 whole entry, looked up): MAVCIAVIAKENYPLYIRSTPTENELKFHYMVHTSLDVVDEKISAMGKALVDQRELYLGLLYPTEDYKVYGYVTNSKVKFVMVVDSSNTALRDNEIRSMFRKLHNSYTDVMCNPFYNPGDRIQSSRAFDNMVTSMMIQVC
Sequence of UniProt Q96AX1 (Q96AX1 whole entry, looked up): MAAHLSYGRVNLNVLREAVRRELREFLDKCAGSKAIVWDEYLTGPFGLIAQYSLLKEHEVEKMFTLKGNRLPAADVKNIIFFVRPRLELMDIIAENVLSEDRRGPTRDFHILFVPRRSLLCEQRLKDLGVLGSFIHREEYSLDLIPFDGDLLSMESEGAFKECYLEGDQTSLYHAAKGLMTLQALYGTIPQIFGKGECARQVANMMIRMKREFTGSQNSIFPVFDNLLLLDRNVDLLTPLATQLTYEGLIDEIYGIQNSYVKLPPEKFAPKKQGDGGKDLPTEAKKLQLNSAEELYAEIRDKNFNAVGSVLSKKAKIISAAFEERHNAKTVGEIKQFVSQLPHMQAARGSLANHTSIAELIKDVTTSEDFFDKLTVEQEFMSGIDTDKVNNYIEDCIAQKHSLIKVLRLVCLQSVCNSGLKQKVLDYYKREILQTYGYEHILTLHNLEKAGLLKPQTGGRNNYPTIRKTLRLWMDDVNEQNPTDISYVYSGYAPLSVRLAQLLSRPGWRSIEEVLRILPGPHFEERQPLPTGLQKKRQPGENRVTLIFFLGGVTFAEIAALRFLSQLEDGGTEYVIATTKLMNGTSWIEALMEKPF
Sequence of UniProt Q9Y6I4 (Q9Y6I4 whole entry, looked up): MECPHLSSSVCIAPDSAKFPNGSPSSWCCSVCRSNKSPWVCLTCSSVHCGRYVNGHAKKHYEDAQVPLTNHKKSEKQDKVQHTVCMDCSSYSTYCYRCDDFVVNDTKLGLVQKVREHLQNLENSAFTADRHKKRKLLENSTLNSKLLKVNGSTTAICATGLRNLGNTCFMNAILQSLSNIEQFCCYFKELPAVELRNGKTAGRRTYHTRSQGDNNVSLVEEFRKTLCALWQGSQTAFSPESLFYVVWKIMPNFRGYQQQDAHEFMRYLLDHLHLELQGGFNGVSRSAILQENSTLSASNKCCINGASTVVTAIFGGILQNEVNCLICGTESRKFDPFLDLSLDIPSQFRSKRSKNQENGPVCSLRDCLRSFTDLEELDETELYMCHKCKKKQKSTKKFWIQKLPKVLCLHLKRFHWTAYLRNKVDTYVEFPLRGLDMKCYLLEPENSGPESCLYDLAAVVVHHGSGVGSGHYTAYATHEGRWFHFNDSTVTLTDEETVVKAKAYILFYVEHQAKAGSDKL
Sequence of UniProt Q9NZ09 (Q9NZ09 whole entry, looked up): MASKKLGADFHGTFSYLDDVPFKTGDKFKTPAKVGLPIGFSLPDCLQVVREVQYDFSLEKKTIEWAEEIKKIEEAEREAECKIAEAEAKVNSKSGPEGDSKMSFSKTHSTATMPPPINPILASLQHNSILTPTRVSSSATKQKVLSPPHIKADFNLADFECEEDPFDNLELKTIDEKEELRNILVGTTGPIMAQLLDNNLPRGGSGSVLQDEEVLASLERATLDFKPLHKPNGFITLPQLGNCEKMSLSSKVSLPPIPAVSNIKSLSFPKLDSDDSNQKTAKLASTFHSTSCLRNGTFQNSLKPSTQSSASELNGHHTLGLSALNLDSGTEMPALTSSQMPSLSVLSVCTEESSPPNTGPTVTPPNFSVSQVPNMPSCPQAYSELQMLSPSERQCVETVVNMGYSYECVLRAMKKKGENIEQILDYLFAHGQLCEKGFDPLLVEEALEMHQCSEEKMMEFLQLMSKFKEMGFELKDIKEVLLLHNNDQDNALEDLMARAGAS
Sequence of UniProt Q9NV66 (Q9NV66 whole entry, looked up): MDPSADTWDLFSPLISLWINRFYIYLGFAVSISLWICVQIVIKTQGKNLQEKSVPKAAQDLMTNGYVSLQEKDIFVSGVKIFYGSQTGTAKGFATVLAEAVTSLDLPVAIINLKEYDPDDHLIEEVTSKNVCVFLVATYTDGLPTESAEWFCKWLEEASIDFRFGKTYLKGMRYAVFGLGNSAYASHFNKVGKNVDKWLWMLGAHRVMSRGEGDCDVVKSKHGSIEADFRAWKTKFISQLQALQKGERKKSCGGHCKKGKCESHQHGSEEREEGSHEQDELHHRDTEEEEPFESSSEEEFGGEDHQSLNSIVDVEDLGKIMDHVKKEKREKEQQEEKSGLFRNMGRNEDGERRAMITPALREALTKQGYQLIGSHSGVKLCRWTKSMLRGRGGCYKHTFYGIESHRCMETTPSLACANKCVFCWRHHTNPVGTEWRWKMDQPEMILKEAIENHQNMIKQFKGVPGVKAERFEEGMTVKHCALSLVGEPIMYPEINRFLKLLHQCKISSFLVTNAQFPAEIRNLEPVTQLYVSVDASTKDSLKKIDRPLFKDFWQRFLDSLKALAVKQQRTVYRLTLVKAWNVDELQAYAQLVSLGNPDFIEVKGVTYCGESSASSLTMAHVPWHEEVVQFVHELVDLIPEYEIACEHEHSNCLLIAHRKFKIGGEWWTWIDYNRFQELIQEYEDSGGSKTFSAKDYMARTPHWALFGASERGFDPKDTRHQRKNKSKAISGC

Row | Target | log2 fold change (saracatinib) | log2 fold change (sotrastaurin) | log2 fold change (alvocidib) | log2 fold change (Tubastatin A) | log2 fold change [1] | log2 fold change (defactinib) | log2 fold change (rucaparib) | log2 fold change [2] | log2 fold change (encorafenib) | log2 fold change [3]
1 | UTP14A (UniProt Q9BVJ6) | -0.023 | -0.017 | 0.077 | 0.163 | 0.024 | 0.055 | 0.15 | 0.066 | 0.124 | 0.021
2 | TPM2 (UniProt P07951) | 0.177 | -0.033 | -0.078 | -0.012 | 0.004 | 0.042 | -0.027 | -0.026 | -0.006 | 0.102
3 | TOMM20 (UniProt Q15388) | 0.012 | -0.005 | -0.001 | -0.031 | -0.028 | -0.011 | -0.009 | -0.034 | -0.131 | 0.033
4 | VARS2, A0A0G2JL52 | 0.007 | -0.019 | -0.005 | -0.026 | -0.019 | -0.005 | 0.02 | 0.012 | -0.004 | -0.041
5 | TMEM161A (UniProt Q9NX61) | 0.011 | 0.027 | -0.027 | 0.039 | -0.108 | 0.03 | -0.106 | -0.029 | 0.106 | 0.058
6 | XPO5 (UniProt Q9HAV4) | 0 | -0.087 | -0.102 | -0.03 | 0.008 | -0.142 | -0.028 | 0.026 | 0.054 | -0.004
7 | TMEM106B (UniProt Q9NUM4) | 0.123 | 0.027 | 0.02 | -0.121 | -0.037 | 0.021 | -0.007 | -0.145 | -0.037 | -0.059
8 | TMEM192 (UniProt Q8IY95) | 0.092 | -0.028 | 0.001 | 0.035 | 0.015 | -0.016 | -0.01 | -0.033 | -0.02 | 0.036
9 | UXT isoform 2 (UniProt Q9UBK9) | 0.031 | -0.056 | -0.01 | 0.077 | -0.191 | 0 | 0.049 | -0.027 | -0.018 | -0.078
10 | USP3 (UniProt Q9Y6I4) | 0.16 | 0.074 | -0.288 | -0.181 | -0.118 | -0.205 | 0.042 | 0.155 | -0.008 | -0.092
11 | TMEM263 (UniProt Q8WUH6) | 0.027 | -0.046 | 0.025 | -0.049 | -0.161 | 0.007 | -0.031 | -0.057 | 0.015 | -0.015
12 | TRAPPC2L (UniProt Q9UL33) | -0.07 | -0.101 | -0.015 | 0.011 | -0.376 (active) | -0.032 | 0.03 | -0.026 | 0.012 | -0.042
13 | UFD1 isoform 1 (UniProt Q92890) | 0.008 | 0.005 | -0.021 | 0.027 | -0.022 | -0.013 | -0.02 | -0.054 | -0.004 | 0
14 | VTI1B (UniProt Q9UEU0) | 0.041 | 0.07 | 0.055 | -0.046 | -0.008 | 0.005 | 0.004 | -0.091 | 0 | 0.046
15 | TRIM28 (UniProt Q13263) | 0.008 | -0.064 | -0.128 | 0.048 | 0.054 | -0.121 | -0.075 | -0.019 | 0.047 | -0.032
16 | TYW1 (UniProt Q9NV66) | 0.089 | -0.059 | -0.064 | -0.033 | 0.031 | -0.055 | 0.052 | -0.061 | 0.028 | -0.059
17 | UBE2S (UniProt Q16763) | -0.001 | -0.023 | -0.078 | 0.2 | -0.016 | -0.082 | -0.051 | -0.041 | 0.022 | -0.007
18 | UBAP1 isoform 4 (UniProt Q9NZ09) | -0.023 | -0.032 | -0.038 | 0.007 | -0.028 | -0.08 | 0.089 | -0.053 | -0.05 | 0.006
19 | USP48 isoform 8 (UniProt Q86UV5) | -0.037 | -0.403 | -0.358 | 0.197 | 0.016 | -0.462 | -0.085 | -0.044 | 0.065 | -0.081
20 | VPS33A (UniProt Q96AX1) | -0.036 | -0.174 | -0.071 | 0.033 | -0.043 | -0.06 | 0.045 | -0.013 | -0.003 | -0.025
21 | WDR62 isoform 4 (UniProt O43379) | -0.025 | 0.037 | -0.074 | 0.027 | -0.165 | -0.06 | -0.035 | 0.017 | 0.015 | 0.014
22 | USP14 (UniProt P54578) | -0.007 | -0.013 | -0.047 | 0.033 | 0.012 | -0.064 | -0.025 | -0.01 | 0.044 | -0.021
23 | TMEM63B (UniProt Q5T3F8) | -0.084 | -0.055 | 0.021 | -0.015 | 0.019 | 0.015 | -0.004 | -0.068 | 0.023 | 0
24 | UTP4 (UniProt Q969X6) | 0.05 | 0.013 | 0.104 | -0.097 | 0.015 | 0.178 | 0.086 | 0.002 | -0.016 | 0.041
25 | TMTC3 (UniProt Q6ZXV5) | -0.03 | 0.028 | 0.009 | 0.009 | 0.012 | 0.009 | 0.022 | 0.006 | 0.028 | -0.019
26 | TRMT61A (UniProt Q96FX7) | -0.018 | -0.002 | 0.134 | 0.08 | -0.038 | 0.138 | 0.286 | 0.02 | -0.03 | 0.039
27 | TMEM223 (UniProt A0PJW6) | 0.114 | 0.048 | -0.025 | -0.059 | 0.045 | 0.015 | -0.03 | -0.02 | -0.047 | 0.022
